Experiment [1] can be described thus: sensitizers of A549 cells to miR-34 induction, primary screen, imaging, A549 dox-inducible miR-34, nuclei and caspase counts (AID 1347080). The following applies: A549 miR-34 inducible, Hoechst nuclei count, 48 h.
Experiment [2] in a line: survival rescue of mitochondrial mutant cells in low glucose, primary screen, MELAS cybrids, Rieske KO mouse fibroblasts, CellTiter-Glo (AID 1508586;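 active means mean z-score across replicates of 1.96 or higher in either the MELAS or the Rieske mutant cell line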;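 further: z relative to plate mean and SD of compound and empty wells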). Background: ATP-based viability assays read luminescence as a measure of living cells.
The mark [3] stands for this setting: stronger effect = lower value, cell number ratio, induced over uninduced.
The mark [4] stands for this setting: measured here: relative caspase fold change +Dox/-Dox.
[5] abbreviates: measured here: total cells with miR-34 induction, stronger effect = lower value.
The mark [6] stands for this setting: measured here: total cells without miR-34 induction.
[7] abbreviates: MELAS cybrid survival, CellTiter-Glo 48 h, stronger effect = higher value.
The mark [8] stands for this setting: Rieske KO mouse fibroblast survival, CellTiter-Glo 72 h.

Active and inactive are the calls of the source.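 How the source made its calls, unless noted: active means compounds whose cell count with miR-34 switched on is under 0.7 times the count with it off; inactive means the rest.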 Where a SMILES comes first, the peptide text is derived from it. The star is where a group is joined. Cbz = O=C(OCc1ccccc1)*
Further: test concentration not given here.

Regarding `CCCC(NC(=O)C(C#N)=Cc1cccc(Br)n1)c1ccccc1` (stereo unspecified), the fold change was 0.929 (inactive) in experiment [1] (setting [3]) and 0.922 in experiment [1] (setting [4]). The cell count in experiment [1] (setting [5]) came to 824; in experiment [1] (setting [6]), 888. Also, the values for the z-score in experiment [2] (setting [7]) and in experiment [2] (setting [8]) were 3.82 (active) and -1.38, respectively.

As for `CC(C)CC(C=O)NC(=O)C(CC(C)C)NC(=O)C(CC(C)C)NC(=O)OCc1ccccc1` (stereo not drawn) (Cbz-Leu-Leu-Leu-aldehyde; configuration not given here), the fold change in experiment [1] (setting [3]) is 0.872 (inactive); in experiment [1] (setting [4]), 0.735. For the same molecule, the cell count in experiment [1] (setting [5]) is 2300; in experiment [1] (setting [6]), 2640. For the same molecule, the results for the z-score in experiment [2] (setting [7]) and in experiment [2] (setting [8]) were -0.114 (inactive) and -3.43, respectively.

Consider `CC(C)(C)c1cc(C(=O)C(C#N)=NNc2cccc(Cl)c2)no1`, for which the fold change in experiment [1] (setting [3]) is 0.873 (inactive); in experiment [1] (setting [4]), 0.45. The figures for the cell count in experiment [1] (setting [5]) and in experiment [1] (setting [6]) were 4320 and 4950, respectively. Also, the results for the z-score in experiment [2] (setting [7]) and in experiment [2] (setting [8]) were -0.557 (inactive) and -3.22, respectively.

Consider `NC(=O)c1cnc(NC2CCCCC2N)nc1Nc1cccc(-n2nccn2)c1` (stereo unspecified), for which the fold change in experiment [1] (setting [3]) was 0.82 (inactive); in experiment [1] (setting [4]), 0.778. For the same molecule, the results for the cell count in experiment [1] (setting [5]) and in experiment [1] (setting [6]) were 1580 and 1920, respectively. For the same molecule, the figures for the z-score in experiment [2] (setting [7]) and in experiment [2] (setting [8]) were -0.344 (inactive) and -1.57, respectively.

Turning to `CC(=O)NC1C(N=C(N)N)C=C(C(=O)O)O[C@H]1C(O)C(O)CO` (stereo partly specified), the fold change in experiment [1] (setting [3]) is 0.903 (inactive); in experiment [1] (setting [4]), 0.622. Besides, the cell count amounted to 9700 in experiment [1] (setting [5]) and 10700 in experiment [1] (setting [6]). The values for the z-score in experiment [2] (setting [7]) and in experiment [2] (setting [8]) were -0.333 (inactive) and 0.922, respectively.

In the case of `CCCN(CCc1cccs1)C1CCc2c(O)cccc2C1` (stereo unspecified), the results for the fold change in experiment [1] (setting [3]) and in experiment [1] (setting [4]) were 0.911 (inactive) and 0.584, respectively. In addition, the cell count in experiment [1] (setting [5]) stood at 8660; in experiment [1] (setting [6]), 9500. The z-score in experiment [2] (setting [7]) was -0.281 (inactive); in experiment [2] (setting [8]) it was -0.2.

For `CC(C)(Oc1ccc(Cl)cc1)C(=O)OCCOC(=O)c1cccnc1`, the figures for the fold change in experiment [1] (setting [3]) and in experiment [1] (setting [4]) were 0.919 (inactive) and 0.391, respectively. The cell count in experiment [1] (setting [5]) stood at 8570; in experiment [1] (setting [6]) it was 9330. For the same molecule, the z-score in experiment [2] (setting [7]) was -0.212 (inactive); in experiment [2] (setting [8]), -0.266.

`OCc1ccccc1OC1OC(CO)C(O)C(O)C1O` (stereo unspecified): the fold change in experiment [1] (setting [3]) was 0.944 (inactive); in experiment [1] (setting [4]), 0.784. Also, the cell count came to 9350 in experiment [1] (setting [5]) and 9900 in experiment [1] (setting [6]). Moreover, the z-score in experiment [2] (setting [7]) was -0.348 (inactive); in experiment [2] (setting [8]) it was 0.733.

As to `CCCCc1ncc(C=C(Cc2cccs2)C(=O)O)n1Cc1ccc(C(=O)O)cc1`, the values for the fold change in experiment [1] (setting [3]) and in experiment [1] (setting [4]) were 0.858 (inactive) and 0.882, respectively. For the same molecule, the cell count was 8440 in experiment [1] (setting [5]) and 9840 in experiment [1] (setting [6]). The z-score in experiment [2] (setting [7]) was -0.00421 (inactive); in experiment [2] (setting [8]), -0.115.

With `CCC(C)C(=O)OC1CCC=C2C=CC(C)C(CCC3CC(O)CC(=O)O3)[C@H]21` (stereo partly specified), the fold change was 0.904 (inactive) in experiment [1] (setting [3]) and 0.982 in experiment [1] (setting [4]). Moreover, the cell count was 4680 in experiment [1] (setting [5]) and 5180 in experiment [1] (setting [6]). Further, the z-score is -0.482 (inactive) in experiment [2] (setting [7]) and -0.195 in experiment [2] (setting [8]).

As to `COC1=C2CC(C)CC(OC)C(O)C(C)C=C(C)C(OC(N)=O)C(OC)C=CC=C(C)C(=O)NC(=CC1=O)C2=O` (stereo unspecified), the fold change in experiment [1] (setting [3]) is 0.91 (inactive); in experiment [1] (setting [4]) it was 1.01. Moreover, the cell count in experiment [1] (setting [5]) came out at 3230; in experiment [1] (setting [6]), 3550. Further, the z-score is 2.85 (active) in experiment [2] (setting [7]) and -2.42 in experiment [2] (setting [8]).

On to `C=C1CCC(O)CC1=CC=C1CCC[C@]2(C)C(C(C)C=CC(C)C(C)C)CC[C@@H]12` (stereo partly specified), for which the results for the fold change in experiment [1] (setting [3]) and in experiment [1] (setting [4]) were 0.949 (inactive) and 0.581, respectively. The values for the cell count in experiment [1] (setting [5]) and in experiment [1] (setting [6]) were 7890 and 8320, respectively. Moreover, the z-score in experiment [2] (setting [7]) is -0.149 (inactive); in experiment [2] (setting [8]) it was -0.174.

Take `CCC(C)C(=O)OC1CC(C)C=C2C=CC(C)C(CCC3CC(O)CC(=O)O3)[C@H]21` (stereo partly specified): the fold change in experiment [1] (setting [3]) is 1.2 (inactive); in experiment [1] (setting [4]), 0.613. For the same molecule, the cell count in experiment [1] (setting [5]) was 3590; in experiment [1] (setting [6]), 2990. Moreover, the figures for the z-score in experiment [2] (setting [7]) and in experiment [2] (setting [8]) were -0.367 (inactive) and -1.71, respectively.

Regarding `OC(CNCC(O)[C@H]1CCc2cc(F)ccc2O1)[C@@H]1CCc2cc(F)ccc2O1` (stereo partly specified), the fold change is 0.966 (inactive) in experiment [1] (setting [3]) and 0.954 in experiment [1] (setting [4]). Moreover, the cell count in experiment [1] (setting [5]) was 6580; in experiment [1] (setting [6]), 6810. In addition, the z-score was 1.33 (inactive) in experiment [2] (setting [7]) and 0.256 in experiment [2] (setting [8]).

Take `CN1CCCC1CCO[C@](C)(c1ccccc1)c1ccc(Cl)cc1` (stereo partly specified): the fold change in experiment [1] (setting [3]) is 0.919 (inactive); in experiment [1] (setting [4]), 1.18. Also, the cell count came out at 7530 in experiment [1] (setting [5]) and 8200 in experiment [1] (setting [6]). The z-score in experiment [2] (setting [7]) is -0.384 (inactive); in experiment [2] (setting [8]), 0.111.

For the molecule `CCOC1OC(=O)CC1NC(=O)C1CCCN1C(=O)C(NC(=O)c1ccc(N)c(Cl)c1)C(C)(C)C` (stereo unspecified), the fold change in experiment [1] (setting [3]) was 0.983 (inactive); in experiment [1] (setting [4]), 0.559. Further, the cell count stood at 8140 in experiment [1] (setting [5]) and 8280 in experiment [1] (setting [6]). The z-score is -0.153 (inactive) in experiment [2] (setting [7]) and 0.0351 in experiment [2] (setting [8]).

As for `Nc1nc2c(ncn2C2OC(CO)C(O)C2O)c(=O)[nH]1` (stereo unspecified), the fold change in experiment [1] (setting [3]) is 0.891 (inactive); in experiment [1] (setting [4]) it was 0.755. Also, the cell count in experiment [1] (setting [5]) worked out at 8140; in experiment [1] (setting [6]), 9140. Further, the z-score in experiment [2] (setting [7]) is -0.357 (inactive); in experiment [2] (setting [8]) it was -0.0165.

Take `CN(C)c1cc(NC(=O)CNC(C)(C)C)c(O)c2c1C[C@H]1C[C@H]3C(N(C)C)C(=O)C(C(N)=O)=C(O)[C@@]3(O)C(=O)C1=C2O` (stereo partly specified): the fold change is 0.917 (inactive) in experiment [1] (setting [3]) and 1.11 in experiment [1] (setting [4]). Moreover, the cell count was found to be 8200 in experiment [1] (setting [5]) and 8950 in experiment [1] (setting [6]). The z-score in experiment [2] (setting [7]) was -0.43 (inactive); in experiment [2] (setting [8]), 0.225.

Turning to `CN(C)C1C(=O)C(C(N)=O)=C(O)[C@@]2(O)C(=O)C3=C(O)c4c(O)ccc(Cl)c4C(O)[C@H]3C[C@@H]12` (stereo partly specified), the fold change in experiment [1] (setting [3]) was 0.836 (inactive); in experiment [1] (setting [4]), 1.66. Further, the cell count was found to be 6970 in experiment [1] (setting [5]) and 8340 in experiment [1] (setting [6]). Also, the z-score in experiment [2] (setting [7]) was 3.28 (active); in experiment [2] (setting [8]), 5.13.

Turning to `Cn1cc(C=CC(=O)c2cccc(F)c2)cc1C=CC(=O)NO`, the fold change was 0.9 (inactive) in experiment [1] (setting [3]) and 1.19 in experiment [1] (setting [4]). For the same molecule, the cell count in experiment [1] (setting [5]) was found to be 7610; in experiment [1] (setting [6]), 8450. For the same molecule, the z-score in experiment [2] (setting [7]) was -0.416 (inactive); in experiment [2] (setting [8]), 0.68.

As for `O=C1NC(=O)C(=Cc2ccc(-c3ccc(F)cc3)o2)S1`, the fold change was 0.882 (inactive) in experiment [1] (setting [3]) and 0.688 in experiment [1] (setting [4]). Moreover, the cell count in experiment [1] (setting [5]) stood at 8240; in experiment [1] (setting [6]) it was 9340. For the same molecule, the z-score was -0.386 (inactive) in experiment [2] (setting [7]) and 0.141 in experiment [2] (setting [8]).

As for `COc1c(C)c2c(c(O)c1CC=C(C)CCC(=O)O)C(=O)OC2`, the results for the fold change in experiment [1] (setting [3]) and in experiment [1] (setting [4]) were 1.08 (inactive) and 0.86, respectively. Further, the figures for the cell count in experiment [1] (setting [5]) and in experiment [1] (setting [6]) were 3150 and 2920, respectively. The z-score in experiment [2] (setting [7]) is 0.238 (inactive); in experiment [2] (setting [8]), 0.269.

For the molecule `CC(=NNC(=S)N1CCC1)c1ccccn1`, the fold change was 0.887 (inactive) in experiment [1] (setting [3]) and 0.742 in experiment [1] (setting [4]). In addition, the cell count in experiment [1] (setting [5]) was 1950; in experiment [1] (setting [6]), 2200. The z-score in experiment [2] (setting [7]) is 7.64 (active); in experiment [2] (setting [8]), -5.36.

Take `COc1ccc(CC2c3cc(OC)c(OC)cc3CC[N@+]2(C)CCC(=O)OCCCCCOC(=O)CC[N@@+]2(C)CCc3cc(OC)c(OC)cc3C2Cc2ccc(OC)c(OC)c2)cc1OC` (stereo partly specified): the figures for the fold change in experiment [1] (setting [3]) and in experiment [1] (setting [4]) were 0.844 (inactive) and 1.36, respectively. Besides, the values for the cell count in experiment [1] (setting [5]) and in experiment [1] (setting [6]) were 7940 and 9400, respectively. For the same molecule, the results for the z-score in experiment [2] (setting [7]) and in experiment [2] (setting [8]) were -0.391 (inactive) and 0.533, respectively.

Consider `O=C(C=Cc1ccccc1)NC(NC(=S)Nc1cccc2cccnc12)C(Cl)(Cl)Cl` (stereo unspecified), for which the fold change is 0.979 (inactive) in experiment [1] (setting [3]) and 0.343 in experiment [1] (setting [4]). The cell count in experiment [1] (setting [5]) is 6780; in experiment [1] (setting [6]) it was 6920. Besides, the z-score was -0.276 (inactive) in experiment [2] (setting [7]) and 0.21 in experiment [2] (setting [8]).

With `CC(NC(=O)C(Cc1ccccc1)NC(=O)OCc1ccccc1)C(=O)CF` (stereo unspecified), the fold change in experiment [1] (setting [3]) is 0.911 (inactive); in experiment [1] (setting [4]) it was 0.415. The cell count in experiment [1] (setting [5]) turned out to be 8780; in experiment [1] (setting [6]), 9640. The z-score is -0.389 (inactive) in experiment [2] (setting [7]) and -0.551 in experiment [2] (setting [8]).

Values taken from PubChem BioAssay.
